According to PubChem BioAssay AID1159580 (chemical genetic matrix, 2015):
Screen size: about 5,500 compounds; about 2,000 (36%) were called active. Another 18% or so got no clear call; they are omitted. Cut-off read from the data, not from the text of the source: active = normalized growth mostly below about 0.91 (no sharp cut-off); inconclusive = no clear call, values can overlap the other calls; inactive = mostly above about 0.92. The list shows a part of the results.

Experiment: chemical genetic growth profiling, strain panel (AID 1159580);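 note: tested at 20 µM; growth read once vehicle control cultures reached saturation at 30 °C; 1 = growth at the plate median or of vehicle wells; lower values mean less growth of the strain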
Conditions: growth OD

Measured: normalized growth

Cc1[nH]c2ccccc2c1CN(C)C
inactive: S. cerevisiae deletion strains, locus YJR075W, strain HOC1, hits give low values 1.03 | S. cerevisiae deletion strains, locus YKL009W, strain mrt4, hits give low values 0.974 | S. cerevisiae deletion strains, locus YKL068W, hits give low values 1.01 | S. cerevisiae deletion strains, locus YKL085W, strain MDH1 (second series), hits give low values 0.997 | S. cerevisiae deletion strains, locus YKL085W, strain MDH1, hits give low values 0.997 | S. cerevisiae deletion strains, locus YKL160W, strain elf1, hits give low values 1.01 | S. cerevisiae deletion strains, locus YKL190W, strain CNB1, hits give low values 1.02 | S. cerevisiae deletion strains, locus YKR001C, strain vps1, hits give low values 1.01 | S. cerevisiae deletion strains, locus YKR026C, strain gcn3, hits give low values 1.02 | S. cerevisiae deletion strains, locus YKR091W, strain srl3, hits give low values 1.01 | S. cerevisiae deletion strains, locus YLL001W, strain dnm1, hits give low values 1.01 | S. cerevisiae deletion strains, locus YLL026W, hits give low values 1.02 | S. cerevisiae deletion strains, locus YLL041C, strain sdh2, hits give low values 1.01 | S. cerevisiae deletion strains, locus YLR027C, strain aat2, hits give low values 1.01 | S. cerevisiae deletion strains, locus YLR039C, strain RIC1, hits give low values 1.1 | S. cerevisiae deletion strains, locus YLR058C, strain SHM2, hits give low values 1.03 | S. cerevisiae deletion strains, locus YLR102C, strain apc9, hits give low values 1 | S. cerevisiae deletion strains, locus YLR113W, strain HOG1, hits give low values 1 | S. cerevisiae deletion strains, locus YLR221C, strain rsa3, hits give low values 1.01 | S. cerevisiae deletion strains, locus YLR258W, strain gsy2, hits give low values 1 | S. cerevisiae deletion strains, locus YLR262C, strain YPT6 (second series), hits give low values 1.01 | S. cerevisiae deletion strains, locus YLR262C, strain YPT6, hits give low values 1.05 | S. cerevisiae deletion strains, locus YLR268W, strain sec22, hits give low values 0.979 | S. cerevisiae deletion strains, locus YLR320W, strain mms22, hits give low values 1.04 | S. cerevisiae deletion strains, locus YLR330W, strain CHS5, hits give low values 1 | S. cerevisiae deletion strains, locus YLR342W, strain FKS1 (second series), hits give low values 1.02 | S. cerevisiae deletion strains, locus YLR342W, strain FKS1, hits give low values 1.01 | S. cerevisiae deletion strains, locus YLR357W, strain rsc2, hits give low values 1 | S. cerevisiae deletion strains, locus YLR370C, strain arc18, hits give low values 1.03 | S. cerevisiae deletion strains, locus YLR371W, strain rom2, hits give low values 1.01 | S. cerevisiae deletion strains, locus YLR384C, strain iki3, hits give low values 1.03 | S. cerevisiae deletion strains, locus YLR418C, strain cdc73, hits give low values 0.983 | S. cerevisiae deletion strains, locus YML016C, strain PPZ1, hits give low values 0.996 | S. cerevisiae deletion strains, locus YML032C, strain rad52, hits give low values 0.981 | S. cerevisiae deletion strains, locus YML120C, strain ndi1, hits give low values 1.01 | S. cerevisiae deletion strains, locus YML124C, strain tub3, hits give low values 0.991 | S. cerevisiae deletion strains, locus YMR058W, strain fet3, hits give low values 1.02 | S. cerevisiae deletion strains, locus YMR078C, strain ctf18, hits give low values 0.991 | S. cerevisiae deletion strains, locus YMR125W, strain sto1, hits give low values 1.01 | S. cerevisiae deletion strains, locus YMR129W, hits give low values 1.02 | S. cerevisiae deletion strains, locus YMR205C, strain PFK2, hits give low values 1.06 | S. cerevisiae deletion strains, locus YMR223W, strain ubp8, hits give low values 0.977 | S. cerevisiae deletion strains, locus YMR231W, strain pep5, hits give low values 1.02 | S. cerevisiae deletion strains, locus YMR263W, strain SAP30, hits give low values 1.02 | S. cerevisiae deletion strains, locus YMR307W, strain GAS1, hits give low values 1.15 | S. cerevisiae deletion strains, locus YNL067W, strain RPL9B, hits give low values 1.02 | S. cerevisiae deletion strains, locus YNL071W, strain lat1, hits give low values 1.01 | S. cerevisiae deletion strains, locus YNL128W, strain TEP1, hits give low values 1 | S. cerevisiae deletion strains, locus YNL183C, strain NPR1, hits give low values 0.94 | S. cerevisiae deletion strains, locus YNL209W, strain ssb2, hits give low values 1.04 | S. cerevisiae deletion strains, locus YNL233W, strain BNI4, hits give low values 1.05 | S. cerevisiae deletion strains, locus YNL248C, strain rpa49, hits give low values 1.02 | S. cerevisiae deletion strains, locus YNL250W, strain rad50, hits give low values 0.98 | S. cerevisiae deletion strains, locus YNL271C, strain bni1, hits give low values 0.995 | S. cerevisiae deletion strains, locus YNL298W, strain CLA4, hits give low values 0.985 | S. cerevisiae deletion strains, locus YNL307C, strain MCK1, hits give low values 1 | S. cerevisiae deletion strains, locus YNL322C, strain KRE1 (second series), hits give low values 1.02 | S. cerevisiae deletion strains, locus YNR049C, strain mso1, hits give low values 1.03 | S. cerevisiae deletion strains, locus YNR052C, strain pop2, hits give low values 0.994 | S. cerevisiae deletion strains, locus YOL012C, strain htz1 1.39 | S. cerevisiae deletion strains, locus YOL147C, strain pex11, hits give low values 0.993 | S. cerevisiae deletion strains, locus YOR001W, strain rrp6, hits give low values 1.02 | S. cerevisiae deletion strains, locus YOR061W, strain CKA2, hits give low values 1.02 | S. cerevisiae deletion strains, locus YOR069W, strain VPS5, hits give low values 0.995 | S. cerevisiae deletion strains, locus YOR070C, strain gyp1, hits give low values 1.02 | S. cerevisiae deletion strains, locus YOR080W, strain dia2, hits give low values 1.03 | S. cerevisiae deletion strains, locus YOR083W, strain WHI5, hits give low values 1.01 | S. cerevisiae deletion strains, locus YOR106W, strain vam3, hits give low values 1.04 | S. cerevisiae deletion strains, locus YOR136W, strain idh2, hits give low values 0.975 | S. cerevisiae deletion strains, locus YOR144C, strain elg1, hits give low values 0.999 | S. cerevisiae deletion strains, locus YOR184W, strain ser1, hits give low values 1.02 | S. cerevisiae deletion strains, locus YOR231W, strain MKK1, hits give low values 0.987 | S. cerevisiae deletion strains, locus YOR265W, strain rbl2, hits give low values 1.02 | S. cerevisiae deletion strains, locus YOR270C, strain vph1, hits give low values 1.07 | S. cerevisiae deletion strains, locus YOR290C, strain snf2, hits give low values 1.01 | S. cerevisiae deletion strains, locus YOR316C, strain cot1, hits give low values 0.992 | S. cerevisiae deletion strains, locus YPL051W, strain arl3, hits give low values 1.03 | S. cerevisiae deletion strains, locus YPL055C, strain LGE1, hits give low values 1.06 | S. cerevisiae deletion strains, locus YPL078C, strain atp4, hits give low values 1 | S. cerevisiae deletion strains, locus YPL106C, strain sse1, hits give low values 1.04 | S. cerevisiae deletion strains, locus YPL240C, strain hsp82, hits give low values 1.01 | S. cerevisiae deletion strains, locus YPL256C, strain CLN2, hits give low values 0.991 | S. cerevisiae deletion strains, locus YPR119W, strain clb2, hits give low values 0.992 | S. cerevisiae deletion strains, locus YPR141C, strain kar3, hits give low values 1 | S. cerevisiae deletion strains, locus YPR163C, strain tif3, hits give low values 0.996 | S. cerevisiae deletion strains, locus YPR167C, strain met16, hits give low values 0.988 | S. cerevisiae deletion strains, strain wtn01, hits give low values 0.966 | S. cerevisiae strains, strain wild type, hits give low values 1.03
